From PubChem BioAssay (NCI) come the findings set out here.

This is part of a sample that, as a whole, favours compounds with a hit. Of some 79,000 tested, about 15% had one in any assay. Unmarked numbers belong to inactive results. The source made the active and inactive calls. Cut-off read from the data, not from the text of the source: active = growth inhibition above about 70%; inactive = the rest. *1 amine or outer side, *2 acyl side, *3 side chain or, on linkers, in order; H or OH if unused. Where a SMILES comes first, the peptide text is derived from it. [ ]: non-standard residue; d: D form. X8 = C=CCC(O[*:1])C(=O)[*:2]; NMeV = CN[CH](C(=O)O)C(C)C; NMeA = CN[CH](C)C(=O)O; βAla = NCCC(=O)O

A short description of assay [1]: NCI Yeast Anticancer Drug Screen. Data for the rad50 strain (AID 155).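 Note: 0% = growth of vehicle-only cultures of the same strain.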 Particulars: S. cerevisiae rad50 strain growth inhibition; at 50.0 µM; stronger effect = higher value. The gist of the method: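 Readout: growth inhibition relative to vehicle-treated cultures. Compound exposure was carried out in a genetically defined yeast strain deficient in DNA damage repair.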
Assay [2] is described as follows: NCI Yeast Anticancer Drug Screen. Data for the mec2-1 strain (AID 157). Particulars: S. cerevisiae mec2-1 strain, at 50.0 µM, stronger effect = higher value. The gist of the method:
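Vehicle-treated cultures served as reference for growth inhibition of compound-exposed mec2-1 yeast.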

Assay [3] in a line: NCI Yeast Anticancer Drug Screen. Data for the sgs1 mgt1 strain (AID 161).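 Note: 0% = growth of cultures given vehicle only.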 Particulars: S. cerevisiae sgs1 mgt1 strain, at 50.0 µM, stronger effect = higher value. The gist of the method:
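Read-out: growth inhibition vs vehicle controls. Cells: mutant yeast strain deficient in DNA damage repair.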

Assay [4] is described as follows: NCI Yeast Anticancer Drug Screen. Data for the cln2 rad14 strain (AID 165).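 Note: 0% = growth equal to vehicle treated cultures.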 Particulars: S. cerevisiae cln2 rad14 strain, at 50.0 µM, stronger effect = higher value. The gist of the method:
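Each compound was tested on cln2 rad14 yeast. Inhibition of growth was calculated against vehicle-exposed controls.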

Assay [5] can be described thus: NCI Yeast Anticancer Drug Screen. Data for the bub3 strain (AID 167). Particulars: S. cerevisiae bub3 mutant strain, at 50.0 µM, stronger effect = higher value. The gist of the method: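 Readout: yeast growth inhibition, expressed relative to vehicle-only wells. The test organism is a mutant strain from a panel with lesions in DNA repair or checkpoint genes.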
Assay [6] can be described thus: NCI Yeast Anticancer Drug Screen. Data for the mlh1 rad18 strain (AID 175). Particulars: S. cerevisiae mlh1 rad18 strain growth inhibition; at 50.0 µM; stronger effect = higher value. The gist of the method:
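Vehicle-treated cultures served as the reference for growth inhibition in a yeast strain carrying DNA damage repair alterations exposed to each compound.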

`CC1(c2cccc[n+]2Cc2ccc(Cl)c(Cl)c2)OCCO1`: the growth inhibition in assay [1] is 6.7%; in assay [2], 1.65%; in assay [3], 0.2%; in assay [4], -18.3%; in assay [5], -2.2%; in assay [6] it was 14.2%.
Consider `CCC(CC)C(=O)OCCCc1ccccc1`, for which the growth inhibition was 3.95% in assay [1]; -0.05% in assay [2]; 10.4% in assay [3]; -7.4% in assay [4]; 11.9% in assay [5]; 4.4% in assay [6].
On to `COc1ccc(NC(=O)C/C(C)=C2/C(=O)NN(c3ccccc3)C2=O)cc1`, for which the growth inhibition was 33.5% in assay [1]; 15.2% in assay [2]; 39.9% in assay [3]; 4.5% in assay [4]; 19.1% in assay [5]; 41.1% in assay [6].
For the compound `O=c1c2c(oc(=Nc3ccccc3)n1-c1ccccc1)CC1(CCCCC1)C2`, the growth inhibition in assay [1] is 5.45%; in assay [2] it was 1.75%; in assay [3], -0.1%; in assay [4], -15.2%; in assay [5], -10.9%; in assay [6], -4.2%.
On to `CC(=O)N1c2ccccc2C23CCN4CC5=CCOC(O)C(C5CC42)C13` (stereo unspecified), for which the growth inhibition in assay [1] was -20.1%; in assay [2], -21.4%; in assay [3], -18.6%; in assay [4], -6.55%; in assay [5], -13.9%; in assay [6], -62.4%.
With `Nc1ccc(Cn2cnc3c(=O)[nH]cnc32)cc1`, the growth inhibition in assay [1] was -11.7%; in assay [2], -6.45%; in assay [3] it was 7.7%; in assay [4], -45.9%; in assay [5] it was 6.85%; in assay [6] it was -5.4%.
For the compound `CCCCN1C(=O)C(=O)N(CCc2ccc(OC)c(OC)c2)C1=O`, the growth inhibition is 28% in assay [1]; 5.8% in assay [2]; 11.9% in assay [3]; 18.7% in assay [4]; 1.35% in assay [5]; 18.1% in assay [6].
Consider `CCOC(=O)c1cnc2nc[nH]n2c1=O`, for which the growth inhibition is -52.8% in assay [1]; -54.5% in assay [2]; -11.2% in assay [3]; 11.6% in assay [4]; -67% in assay [5]; -36.5% in assay [6].
For the compound `C[n+]1cc(-c2ccccc2)cc2ccccc21`, the growth inhibition in assay [1] was -1.4%; in assay [2], 17.9%; in assay [3], -0.3%; in assay [4] it was -17.6%; in assay [5], 4.5%; in assay [6], -14.5%.
As for `O=C(O)C1CCC(=O)N1Cc1csc(-c2ccccc2)n1` (stereo unspecified), the growth inhibition in assay [1] was -23.8%; in assay [2] it was -19.6%; in assay [3], -1.45%; in assay [4], -19.6%; in assay [5] it was -7.15%; in assay [6], 2.7%.
In the case of `COc1cc2oc(-c3ccc(O)cc3)c(OC3OC(C)C(O)C(O)C3O)c(=O)c2c(O)c1OC` (stereo unspecified), the growth inhibition was 0.45% in assay [1]; -13.8% in assay [2]; -15.6% in assay [3]; 9.4% in assay [4]; -7.95% in assay [5]; -74.6% in assay [6].
As to `CC(=O)OCC(=O)[C@@]1(O)CC[C@H]2[C@@H]3CCC4=CC(=O)CC[C@]4(C)[C@H]3[C@@H](O)C[C@@]21C`, the growth inhibition in assay [1] is -20.6%; in assay [2], -17.4%; in assay [3], -3.2%; in assay [4], -20.3%; in assay [5], -23.1%; in assay [6] it was -38.5%.
For the compound `CCN(CC)CCCC(C)Nc1c2cc(OC)cc(C)c2nc2c(C)c(Cl)ccc12` (stereo unspecified), the growth inhibition in assay [1] is 21.6%; in assay [2] it was 50.6%; in assay [3] it was 13.8%; in assay [4] it was 19.2%; in assay [5], 4.35%; in assay [6] it was 29.4%.
For `COc1ccccc1/C=C(\C)C(=O)O`, the growth inhibition in assay [1] is 10.8%; in assay [2] it was -15.3%; in assay [3] it was -6.2%; in assay [4] it was 0.05%; in assay [5] it was -11.3%; in assay [6] it was -16.1%.
Regarding `O=[N+]([O-])c1ccccc1SSc1ccccc1[N+](=O)[O-]`, the growth inhibition in assay [1] was -20.4%; in assay [2], -15.6%; in assay [3], -36.5%; in assay [4], -1.85%; in assay [5], -46.4%; in assay [6] it was -18.6%.
Turning to `CCC1(C)CC(C)(C)c2cc(C(C)=O)c(C)cc21` (stereo unspecified), the growth inhibition was 8.1% in assay [1]; -1.05% in assay [2]; -4.7% in assay [3]; -29.5% in assay [4]; 11.3% in assay [5]; 4.15% in assay [6].
With `COc1cccc(NCC(=O)Nn2c(-c3ccccc3)nc3ccccc3c2=O)c1`, the growth inhibition in assay [1] was -37.5%; in assay [2] it was -40.8%; in assay [3] it was -27.2%; in assay [4], -3.05%; in assay [5] it was 5%; in assay [6], -23%.
Turning to `COc1cc(NN=C(C#N)C#N)c(OC)cc1Cl`, the growth inhibition is 37.6% in assay [1]; 11.2% in assay [2]; 48% in assay [3]; 23.1% in assay [4]; 40.7% in assay [5]; 34.7% in assay [6].
As for `CC(C)CNC(=S)N/N=C/c1ccc(N)cc1`, the growth inhibition in assay [1] is 31.6%; in assay [2] it was 13.7%; in assay [3] it was 3%; in assay [4], 27.8%; in assay [5], 6%; in assay [6], -1.1%.
For `CSc1n[nH]c(-c2cccs2)n1`, the growth inhibition was -6.6% in assay [1]; -15.7% in assay [2]; 19.9% in assay [3]; -8.3% in assay [4]; -6.35% in assay [5]; -0.9% in assay [6].
In the case of `C=CCC1OC(=O)CCNC(=O)C(C)N(C)C(=O)C(C(C)C)N(C)C(=O)C(C(C)CC)NC(=O)C2CCCN2C1=O` (stereo unspecified) (cyclo([X8]PI[NMeV][NMeA][βAla]); configuration not given here), the growth inhibition is 15.3% in assay [1]; 10.1% in assay [2]; 5.55% in assay [3]; 11.5% in assay [4]; 8.35% in assay [5]; 17.8% in assay [6].
Take `O=C1c2cccc3cc([N+](=O)[O-])cc(c23)C(=O)N1CCNCCNCCNCCN1C(=O)c2cccc3cc([N+](=O)[O-])cc(c23)C1=O`: the growth inhibition was 86% (active) in assay [1]; 89% (active) in assay [2]; 89.3% (active) in assay [3]; 90.2% (active) in assay [4]; 89.2% (active) in assay [5]; 90.9% (active) in assay [6].
Take `N/C(=N/O)c1cn(C2OC(CO)C(O)C2O)c2ncnc(NO)c12` (stereo unspecified): the growth inhibition in assay [1] is 9.65%; in assay [2] it was -20.6%; in assay [3] it was -0.2%; in assay [4], -1.15%; in assay [5] it was -16.1%; in assay [6], 4.1%.
Consider `C/C(=C/c1c(C)c([N+](=O)[O-])c(C)c(C)c1[N+](=O)[O-])C(=O)O`, for which the growth inhibition in assay [1] was -3.3%; in assay [2] it was 38.8%; in assay [3] it was 14.7%; in assay [4], 11.4%; in assay [5], 30.9%; in assay [6], 37%.
Turning to `CCOC(=O)CNC(=O)C(Cc1ccccc1)NC(=O)c1ccccc1NC(=O)c1ccccc1` (stereo unspecified), the growth inhibition was 28.8% in assay [1]; 20.8% in assay [2]; 4.3% in assay [3]; 13.3% in assay [4]; 0.7% in assay [5]; 22.2% in assay [6].
In the case of `O=C1NC(Cc2c[nH]c3ccccc23)C(=O)N2CCCC12` (stereo unspecified), the growth inhibition in assay [1] was -4.85%; in assay [2] it was 1%; in assay [3], -7%; in assay [4], -6.5%; in assay [5], -6.3%; in assay [6], 8.85%.
Regarding `COC(=O)OC(C#N)c1cccc([N+](=O)[O-])c1` (stereo unspecified), the growth inhibition in assay [1] is 15.8%; in assay [2], 8.8%; in assay [3], 6.2%; in assay [4], -13.7%; in assay [5] it was -3.9%; in assay [6], 9%.
Take `CCCCCCCCCCCCCCCCCCSCCCCCCCCCCCCCCCCCC`: the growth inhibition was 25.1% in assay [1]; 2.75% in assay [2]; -16.9% in assay [3]; -20.4% in assay [4]; -2.55% in assay [5]; -17.6% in assay [6].
As to `Cc1ccccc1N=C(N)Nc1ccccc1C`, the growth inhibition is -25.5% in assay [1]; -29.9% in assay [2]; -44.3% in assay [3]; 5.7% in assay [4]; -38.7% in assay [5]; -52.4% in assay [6].
Take `Cc1nc2ccccc2nc1CC(=N)c1ccccc1`: the growth inhibition was 24.2% in assay [1]; 15.8% in assay [2]; -5.85% in assay [3]; 5.1% in assay [4]; 35.7% in assay [5]; 17.8% in assay [6].
Turning to `CC(=O)N(C)c1cccc2ccccc12`, the growth inhibition is 17.9% in assay [1]; -1.35% in assay [2]; 9.85% in assay [3]; -4.65% in assay [4]; 6.75% in assay [5]; 5.2% in assay [6].
`NC(=O)N=C(NC(N)=O)NC(N)=O`: the growth inhibition in assay [1] is -17.1%; in assay [2], -21.5%; in assay [3] it was -10.2%; in assay [4], -18.3%; in assay [5], -6.85%; in assay [6] it was -17.1%.
For the compound `c1ccc(C2OCCO2)c(OCCOc2cc(OCCOc3ccccc3C3OCCO3)c(OCCOc3ccccc3C3OCCO3)cc2OCCOc2ccccc2C2OCCO2)c1`, the growth inhibition in assay [1] is -7.6%; in assay [2], -18.9%; in assay [3], -9.9%; in assay [4] it was 0.3%; in assay [5], -4.3%; in assay [6], 12.3%.
Regarding `Cc1nc2ccccc2c(Br)c1Br`, the growth inhibition in assay [1] is 14.5%; in assay [2] it was 7.35%; in assay [3], 3.55%; in assay [4], 11.2%; in assay [5], -4.05%; in assay [6] it was 6.5%.
In the case of `Cc1ccc(-c2cc(O)c3nc4ccccc4n3c2)cc1`, the growth inhibition was -36.4% in assay [1]; -10.1% in assay [2]; -31.4% in assay [3]; -22.9% in assay [4]; -18.5% in assay [5]; -24.1% in assay [6].
As to `O=C(NNC(=O)c1ccc2ccccc2n1)c1ccc2ccccc2n1`, the growth inhibition was 5.2% in assay [1]; 2.45% in assay [2]; 12.3% in assay [3]; 9.8% in assay [4]; 0.2% in assay [5]; 16.6% in assay [6].
